{
  "source": "PubChem BioAssay (EPA / NIEHS)",
  "note": "Inconclusive results are not listed. Active and inactive are the calls of the source. The calls were made as follows: active = hit-call score of the fitted dose curve at least 0.9, where 1 is the maximum; inconclusive = response in the unintended direction; inactive = score below 0.9.",
  "data": [
    {"target": "Androgen receptor (Homo sapiens) (UniProt P10275)", "sequence (P10275 whole entry, looked up, the tested form may be a part)": "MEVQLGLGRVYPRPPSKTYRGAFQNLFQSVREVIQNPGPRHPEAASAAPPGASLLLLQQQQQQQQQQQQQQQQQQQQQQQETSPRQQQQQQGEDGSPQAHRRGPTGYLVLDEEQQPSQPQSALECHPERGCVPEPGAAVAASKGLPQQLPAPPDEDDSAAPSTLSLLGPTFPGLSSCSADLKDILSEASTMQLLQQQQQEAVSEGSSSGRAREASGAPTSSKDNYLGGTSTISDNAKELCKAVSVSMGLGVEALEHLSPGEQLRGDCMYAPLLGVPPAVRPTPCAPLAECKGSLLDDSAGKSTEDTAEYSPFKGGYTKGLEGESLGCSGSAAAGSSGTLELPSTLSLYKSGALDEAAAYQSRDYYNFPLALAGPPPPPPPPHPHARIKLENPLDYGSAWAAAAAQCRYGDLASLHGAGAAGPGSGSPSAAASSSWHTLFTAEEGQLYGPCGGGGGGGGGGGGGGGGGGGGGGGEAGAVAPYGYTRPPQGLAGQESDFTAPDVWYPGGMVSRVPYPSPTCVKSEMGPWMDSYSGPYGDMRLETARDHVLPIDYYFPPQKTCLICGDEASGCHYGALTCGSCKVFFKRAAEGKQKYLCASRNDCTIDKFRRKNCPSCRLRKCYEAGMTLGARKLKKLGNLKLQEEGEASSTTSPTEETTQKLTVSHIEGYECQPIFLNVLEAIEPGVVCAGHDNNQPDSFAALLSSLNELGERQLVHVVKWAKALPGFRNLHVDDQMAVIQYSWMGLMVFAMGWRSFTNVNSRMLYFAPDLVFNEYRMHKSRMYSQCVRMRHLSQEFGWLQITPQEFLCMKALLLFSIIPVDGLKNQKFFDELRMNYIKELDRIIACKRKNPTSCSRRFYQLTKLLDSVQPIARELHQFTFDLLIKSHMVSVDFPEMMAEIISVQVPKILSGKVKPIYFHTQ", "assay": "ATG_AR_TRANS: Attagene TRANS-FACTORIAL HepG2 Assay for human Androgen Receptor (AR) (AID 2282973)", "details": "HepG2 Attagene TRANS-FACTORIAL AR reporter transcription", "outline": "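Transfected HepG2, 24 h treatment, chimeric NR-Gal4 driving GAL4-UAS reporters. mRNA induction by RT-PCR/capillary electrophoresis fluorescence; DMSO as negative control and baseline.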", "values": [
      {"smiles": "NC(=O)C(F)(F)C(F)(F)C(F)(F)C(F)(F)C(F)(F)C(F)(F)C(F)(F)F", "outcome": "inactive"},
      {"smiles": "CC(C)OC(=O)C(C)(C)Oc1ccc(C(=O)c2ccc(Cl)cc2)cc1", "outcome": "inactive"},
      {"smiles": "C[Si](C)(C)C(F)(F)C(F)(F)C(F)(F)F", "outcome": "inactive"},
      {"smiles": "O=C(O)C(F)(OC(F)(F)C(F)(OC(F)(F)C(F)(OC(F)(F)C(F)(F)C(F)(F)F)C(F)(F)F)C(F)(F)F)C(F)(F)F", "note": "(stereo not given)", "outcome": "inactive"},
      {"smiles": "CCN(CC)c1ccc(C=O)c(O)c1", "outcome": "inactive"},
      {"smiles": "Cc1ccc(S(=O)(=O)OCC(F)(F)C(F)(F)C(F)(F)C(F)(F)C(F)(F)C(F)F)cc1", "outcome": "inactive"},
      {"smiles": "CNS(=O)(=O)C(F)(F)C(F)(F)C(F)(F)C(F)(F)C(F)(F)C(F)(F)C(F)(F)C(F)(F)F", "outcome": "inactive"},
      {"smiles": "O=C(O)C(F)(F)C(F)(F)C(F)(F)OC(F)(F)F", "outcome": "inactive"},
      {"smiles": "OCCCC(F)(F)C(F)(F)C(F)(F)F", "outcome": "inactive"},
      {"smiles": "O=C(Cl)C(F)(F)C(F)(F)C(F)(F)C(=O)Cl", "outcome": "inactive"},
      {"smiles": "C=C1C[C@H]2[C@@H]3C=C(C)C4=CC(=O)CC[C@]4(C)[C@H]3CC[C@]2(C)[C@@]1(OC(C)=O)C(C)=O", "outcome": "inactive"},
      {"smiles": "CC(=N[Si](C)(C)C)O[Si](C)(C)C", "outcome": "inactive"},
      {"smiles": "NS(=O)(=O)C(F)(F)C(F)(F)C(F)(F)C(F)(F)C(F)(F)C(F)(F)F", "outcome": "inactive"},
      {"smiles": "C=CC(=O)OCC(F)(F)C(F)(F)C(F)(F)C(F)(F)C(F)(F)C(F)(F)C(F)(F)F", "outcome": "inactive"},
      {"smiles": "CC(=O)S[C@@H]1CC2=CC(=O)CC[C@]2(C)[C@H]2CC[C@@]3(C)[C@@H](CC[C@@]34CCC(=O)O4)[C@H]12", "outcome": "inactive"},
      {"smiles": "OCC(F)(F)C(F)(F)C(F)(F)F", "outcome": "inactive"},
      {"smiles": "CCN(CC)c1ccc(N=Nc2ccccc2)cc1", "outcome": "inactive"},
      {"smiles": "C=CC(F)(F)C(F)(F)C(F)(F)C(F)(F)C(F)(F)C(F)(F)C(F)(F)C(F)(F)F", "outcome": "inactive"},
      {"smiles": "OCC(F)(F)C(F)(F)C(F)(F)C(F)F", "outcome": "inactive"},
      {"smiles": "OC(O)C(F)(F)C(F)(F)F", "outcome": "inactive"},
      {"smiles": "OCC(F)(F)C(F)(F)C(F)(F)C(F)(F)C(F)(F)C(F)(F)F", "outcome": "inactive"},
      {"smiles": "CCCCCCCCC(F)(F)C(F)(F)C(F)(F)C(F)(F)C(F)(F)C(F)(F)F", "outcome": "inactive"},
      {"smiles": "NC(=O)C(F)(F)C(F)(F)C(F)(F)C(F)F", "outcome": "inactive"},
      {"smiles": "O=c1cc(-c2ccccc2)oc2cc(O)cc(O)c12", "outcome": "inactive"},
      {"smiles": "C=CC(=O)OCC(F)(F)C(F)(F)C(F)(F)C(F)(F)COC(=O)C=C", "outcome": "inactive"},
      {"smiles": "C=CCc1cc(S(=O)(=O)c2ccc(O)c(CC=C)c2)ccc1O", "outcome": "inactive"},
      {"smiles": "O=C(O)CCC(F)(F)C(F)(F)C(F)(F)C(F)(F)C(F)(F)F", "outcome": "inactive"},
      {"smiles": "CN1CCN(C)CC1", "outcome": "inactive"},
      {"smiles": "CN(CCO)S(=O)(=O)C(F)(F)C(F)(F)C(F)(F)C(F)(F)C(F)(F)C(F)(F)C(F)(F)C(F)(F)F", "outcome": "inactive"},
      {"smiles": "OCC(O)CC(F)(F)C(F)(F)C(F)(F)C(F)(F)C(F)(F)C(F)(F)C(F)(F)C(F)(F)F", "note": "(stereo not given)", "outcome": "inactive"},
      {"smiles": "OCC(F)(F)C(F)(F)C(F)(F)C(F)(F)C(F)(F)C(F)(F)C(F)(F)C(F)(F)C(F)(F)C(F)(F)C(F)(F)F", "outcome": "inactive"},
      {"smiles": "O=C(O)C(F)(F)C(F)(F)C(F)(F)C(F)(F)F", "outcome": "inactive"},
      {"smiles": "COc1ccc(C(=O)c2ccccc2)c(O)c1", "outcome": "inactive"},
      {"smiles": "NC(=O)C(F)(F)C(F)(F)C(F)(F)F", "outcome": "inactive"},
      {"smiles": "O=C(O)C(F)(F)C(F)(F)C(F)(F)OC(F)(C(F)(F)F)C(F)(F)F", "outcome": "inactive"},
      {"smiles": "Cc1cc(F)ccc1-c1cc(N2CC[C@@H](O)[C@H]2CO)ncc1N(C)C(=O)C(C)(C)c1cc(C(F)(F)F)cc(C(F)(F)F)c1", "outcome": "inactive"},
      {"smiles": "O=C(O)C(F)(F)C(F)(F)C(F)(F)C(F)(F)C(F)(F)C(F)(F)C(F)(F)C(F)(F)C(F)(F)C(F)(F)C(F)(F)C(F)(F)C(F)(F)F", "outcome": "inactive"},
      {"smiles": "O=c1c(-c2ccc(O)cc2)coc2cc(O)ccc12", "outcome": "inactive"},
      {"smiles": "c1ccc2c(c1)ccc1ccccc12", "outcome": "inactive"},
      {"smiles": "OCC(O)CC(F)(F)C(F)(F)C(F)(F)C(F)(F)F", "note": "(stereo not given)", "outcome": "inactive"}
    ]}
  ]
}
